Source: PubChem BioAssay (several laboratories)
Most compounds without a hit are left out; they make up all but 3.9% or so of the library.
PrPC TRFRET: cell surface PrPC inhibition, primary TR-FRET screen. TR-FRET read-out. AID 720596. hit rate 0.43% among 370,000. P04156. inhibition, % at 13.8 µM; in the data active = inhibition above about 24%; note: 0% = median of the test wells and 100% = reference compound wells
3CLpro inhibitor: SARS-CoV 3CLpro protease inhibition; hit rate 0.14% among 290,000; inhibition, % at 6 µM; recombinant SARS-CoV 3CLpro, quenched FRET peptide cleavage; in the data active = inhibition above about 12%
FBA Mtb inh: inhibits M. tuberculosis FBA enzyme; P9WQA3; hit rate 2.3% among 360,000; purified M. tuberculosis FBA, fluorescence read-out; inhibition, % at 1 µM; in the data active = inhibition above about 27%;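 note: 0% = vehicle and 100% = reference inhibitor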
Target sequence (P9WQA3 whole entry, looked up): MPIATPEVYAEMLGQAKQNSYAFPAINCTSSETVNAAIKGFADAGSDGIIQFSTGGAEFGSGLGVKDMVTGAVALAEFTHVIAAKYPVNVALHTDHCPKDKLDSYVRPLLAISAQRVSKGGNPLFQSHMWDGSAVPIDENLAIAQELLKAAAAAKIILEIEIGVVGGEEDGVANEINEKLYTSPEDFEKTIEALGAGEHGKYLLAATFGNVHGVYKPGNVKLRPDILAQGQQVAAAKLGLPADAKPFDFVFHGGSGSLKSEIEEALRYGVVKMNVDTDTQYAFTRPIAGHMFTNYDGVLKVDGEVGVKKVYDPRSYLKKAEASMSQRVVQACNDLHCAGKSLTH
Vc quorum ag: inducers of Vibrio cholerae quorum light production without autoinducers. V. cholerae BH1578 lux reporter, luminescence, 6 h. activation, % at 18.7 µM. hit rate 0.16% among 350,000; in the data active = activation mostly above about 9.7%, no sharp cut-off
GDH-TPI counter: counter-screen for M. tuberculosis FBA inhibitors: GDH-TPI coupled enzymes | hit rate 1.2% among 360,000 | AID 588335 | inhibition, % at 4.8 µM | GDH-TPI coupled enzyme counterscreen, NADH absorbance; in the data active = inhibition above about 30%;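 note: 0% = DMSO wells and 100% = wells lacking the enzyme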
Starred values were filed as active, the others as inactive.

`N#Cc1nc(-c2ccc(Cl)cc2)oc1N1CCCCC1` gave PrPC TRFRET -4, 3CLpro inhibitor -2, FBA Mtb inh active, Vc quorum ag 1 and GDH-TPI counter 23.
CCOc1ccccc1C1C(C#N)=C(N)SC(N)=C1C#N was read as PrPC TRFRET 47*, 3CLpro inhibitor 1, FBA Mtb inh 2, Vc quorum ag 0 and GDH-TPI counter 8.
For NC1CCN(c2nc3c(cc2F)c(=O)c(C(=O)O)cn3-c2ccc(F)cc2F)C1 (stereo not drawn) the results were PrPC TRFRET 8, FBA Mtb inh 7, Vc quorum ag 0 and GDH-TPI counter 24.
Screening Cc1cc(Br)ccc1NC(=O)CN(C)C(=O)C1CCN(C(=O)c2ccc(Cl)cc2)CC1 returned PrPC TRFRET 6, FBA Mtb inh -1, Vc quorum ag inactive and GDH-TPI counter 4.
COc1ccc(/C=N\n2nnc3ccccc32)cc1 was read as PrPC TRFRET 4, 3CLpro inhibitor -7, FBA Mtb inh 8, Vc quorum ag 0 and GDH-TPI counter 51*.
CN(C)c1ccc(C=NCCC2(c3ccccc3)CCOC(C)(C)C2)cc1 (stereo not drawn) was read as PrPC TRFRET -1, 3CLpro inhibitor 3, FBA Mtb inh 0, Vc quorum ag 0 and GDH-TPI counter 56*.
`CCOC(=O)C1(CCOc2ccccc2)CCN(CC(O)CO)CC1` (stereo not drawn) gave PrPC TRFRET -5, 3CLpro inhibitor -10, FBA Mtb inh 1, Vc quorum ag inactive and GDH-TPI counter -7.
Cn1c(NCCN2CCCC2)nc2cc(-c3ccsc3)sc2c1=O was read as PrPC TRFRET -5, FBA Mtb inh 2, Vc quorum ag 0 and GDH-TPI counter 9.
For Cc1oc2c(CN(C)C)c(O)ccc2c(=O)c1-c1cscn1 the results were PrPC TRFRET -6, 3CLpro inhibitor 0, FBA Mtb inh 66*, Vc quorum ag -3 and GDH-TPI counter 26.
`O=C(Nc1ccc2ccccc2c1)c1ccc(NS(=O)(=O)c2ccc(Br)s2)cc1` gave PrPC TRFRET 7, 3CLpro inhibitor 6, FBA Mtb inh 0, Vc quorum ag 0 and GDH-TPI counter 5.
COCCCn1c(=O)/c(=C\c2cccc(OC)c2OC)s/c1=C(/C#N)C(=O)Nc1ccc(C(=O)O)cc1 was read as PrPC TRFRET 5, 3CLpro inhibitor 4, FBA Mtb inh -2, Vc quorum ag 0 and GDH-TPI counter 40*.
COc1cc2oc3cc(C)oc(=O)c3c2cc1OC was read as PrPC TRFRET 3, 3CLpro inhibitor -1, FBA Mtb inh 142*, Vc quorum ag inactive and GDH-TPI counter 19.
Screening O=C(NCc1ccccn1)[C@@H]1CCCN1C(=O)[C@@H]1CCCN1 returned PrPC TRFRET 0.
CCCCn1c(-c2cccs2)nc2nc3ccccc3nc21 was read as PrPC TRFRET -29, 3CLpro inhibitor 2, FBA Mtb inh active, Vc quorum ag -1 and GDH-TPI counter 23.
Screening COc1ccc(C(=O)/C=C/c2ccc(O)cc2)cc1 returned PrPC TRFRET 5, 3CLpro inhibitor -1, FBA Mtb inh -2, Vc quorum ag -1 and GDH-TPI counter 31*.
Screening O=C(NCCNC(=O)c1cc(OCC(F)(F)F)ccc1OCC(F)(F)F)Nc1cccc(C(F)(F)F)c1 returned PrPC TRFRET 16, 3CLpro inhibitor 16*, FBA Mtb inh 0, Vc quorum ag inactive and GDH-TPI counter 5.
For CCc1cc(=O)oc2c3c(cc(OCC(=O)NCCCC(=O)O)c12)OC(C)(C)CC3 the results were PrPC TRFRET 4, 3CLpro inhibitor 1, FBA Mtb inh active, Vc quorum ag -1 and GDH-TPI counter 11.
`CC(=O)N1N=C(c2ccccc2)CC1c1ccccc1` (stereo not drawn) gave PrPC TRFRET -2, 3CLpro inhibitor -3, FBA Mtb inh -1, Vc quorum ag -1 and GDH-TPI counter 7.
Screening S=C(Nc1ccccc1)N1N=C(c2cccs2)CC1c1cccs1 (stereo not drawn) returned PrPC TRFRET -12, 3CLpro inhibitor -1, FBA Mtb inh 2, Vc quorum ag 0 and GDH-TPI counter 11.
COc1ccc(-c2ccc3oc(-c4ccc(OC)cc4)c(C#CC4(O)CCCCC4)c3c2)cc1 was read as PrPC TRFRET 7, FBA Mtb inh 14, Vc quorum ag inactive and GDH-TPI counter 44*.
Screening COc1cccc2[nH]c3ccccc3c(=O)c12 returned 3CLpro inhibitor 8, FBA Mtb inh 135*, Vc quorum ag 0 and GDH-TPI counter 1.
Screening COC(=O)c1ccc(-c2ncc[nH]2)cc1 returned PrPC TRFRET 0, 3CLpro inhibitor 3, FBA Mtb inh active, Vc quorum ag 0 and GDH-TPI counter 3.
For O=C(O)C1CCc2sc3[nH]c(=S)n(-c4ccccc4)c(=O)c3c21 (stereo not drawn) the results were PrPC TRFRET 4, 3CLpro inhibitor 2, FBA Mtb inh 4, Vc quorum ag -1 and GDH-TPI counter 34*.
Screening Cc1nc2ccccn2c1C(=O)NC1CCCCC1 returned PrPC TRFRET -3, 3CLpro inhibitor -1, FBA Mtb inh 4, Vc quorum ag 2 and GDH-TPI counter 3.
`N#Cc1nc(-c2ccccc2F)oc1NCCc1ccccn1` gave PrPC TRFRET 0, FBA Mtb inh 15, Vc quorum ag -1 and GDH-TPI counter 20.
Screening Cn1cnnc1Sc1ccc(/C=C(\CCC(=O)O)c2nc3ccccc3s2)cc1[N+](=O)[O-] returned PrPC TRFRET 0, 3CLpro inhibitor 3, FBA Mtb inh -1, Vc quorum ag inactive and GDH-TPI counter 10.
`N=C1/C(=C\c2ccc(SCc3ccccc3)o2)C(=O)N=C2SC(CC(=O)N3CCOCC3)=NN12` gave PrPC TRFRET 1, 3CLpro inhibitor 2, FBA Mtb inh -3, Vc quorum ag 0 and GDH-TPI counter 39*.
Screening Nc1nc(NCc2ccc(Cl)cc2)nc(NCCO)c1[N+](=O)[O-] returned PrPC TRFRET -4, 3CLpro inhibitor 2, FBA Mtb inh -2, Vc quorum ag inactive and GDH-TPI counter 38*.
O=C(COC(=O)c1cccs1)NC1CCCC1 was read as PrPC TRFRET 1, 3CLpro inhibitor 1, FBA Mtb inh 0, Vc quorum ag 0 and GDH-TPI counter 7.
C(=N\n1cnnc1)/c1cccn1-c1ccccc1 was read as PrPC TRFRET 7, 3CLpro inhibitor 2, FBA Mtb inh -4, Vc quorum ag inactive and GDH-TPI counter 32*.
`C/C(=N/NC(=O)CN1CCN(Cc2ccccc2Cl)CC1)c1cccc(O)c1` gave PrPC TRFRET -5.
For CCCCCCCCN1C(=O)[C@H](CC(=O)N2CCN(C(=O)c3ccco3)CC2)C[C@@]2(C(=O)OC)CC(C)(C)CC=C12 the results were PrPC TRFRET -5.
